Screens: PubChem, Sanford-Burnham Center for Chemical Genomics
Most compounds without a hit are left out; they make up all but 4% or so of the library.
TROY NFkB inh: inhibitors of TROY-dependent NF-kB signaling. AID 1347056. inhibition, % at 10 µM. hit rate 0.98% among 360,000. Q293 LMP1-TROYcd NF-kB luciferase reporter, 4 h;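 active = compounds whose plate-normalised and pattern-corrected inhibition of the luciferase reporter signal at the single screening dose is 50% or more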
HIF-2a inh: blocks HIF-2a reporter activity. 786-0 RCC cells HIF-2a reporter, luciferase luminescence, overnight. hit rate 0.72% among 360,000. inhibition, % at 18.8 µM;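 active = inhibition of the luminescence signal of 40% or more relative to plate controls, in a single-dose primary screen at 18.75 µM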
KKLEB tox: CF airway cell cytotoxicity counter-screen | hit rate 0.36% among 360,000 | KKLEB CF airway cells viability, ATPlite luminescence, overnight; active compounds read low; cells stimulated with P. aeruginosa culture filtrate | AID 602141 | activity change (cytotoxicity), % at 5 µM;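 active = corrected activity change at or below -50% at 5 µM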
TWEAK-Fn14 inh: TWEAK-Fn14 signaling inhibition. TWEAK-stimulated Fn14 reporter cells, luciferase luminescence, 8 h. inhibition, % at 10 µM. hit rate 2% among 360,000. AID 1159606; in the data active = inhibition above about 50%
CF NFkB block: inhibitors of cystic fibrosis induced NF-kB; KKLEB NF-kB-GFP reporter, PAF-induced, GFP fluorescence overnight; inhibition, % at 5 µM; hit rate 0.86% among 360,000; AID 588850;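 active = at least 50% inhibition at 5 µM, scaled per plate between neutral and stimulator controls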;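 note: PAF is a Pseudomonas aeruginosa culture filtrate used as stimulus; plate controls were PAF-stimulated DMSO wells for no effect and unstimulated DMSO wells for full effect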
Peg3 prom inh: Peg3 promoter activity inhibition. HeLa PEG-Prom luciferase reporter, luminescence, overnight. inhibition, % at 20 µM. hit rate 1.7% among 360,000;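 active = inhibition of at least 50% at 20 µM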
* marks the source's active call; other numbers are inactive results; . = no result shown.

SMILES	TROY NFkB inh	HIF-2a inh	KKLEB tox	TWEAK-Fn14 inh	CF NFkB block	Peg3 prom inh
COc1ccc(-c2noc(CCC(=O)Nc3cccnc3)n2)cc1	-14	-44	-2	-25	14	-63
OC[C@@H]1CN(Cc2ccc(-c3ccccc3)cc2)C[C@H](n2cnc3c(NCc4ccc(F)cc4)ncnc32)O1	50*	-34	-14	88*	19	33
C#CCn1c(=NC(=O)c2ccc(S(=O)(=O)N3CCc4ccccc4C3)cc2)sc2cc(S(N)(=O)=O)ccc21	7	-7	-53*	10	52*	103*
CN1C2=CC=CC=CC2=[N+](C)C12C=CC(=[N+]([O-])[O-])C=C2[N+](=O)[O-] (configuration not stated)	12	-3	4	2	-8	13
Cc1ccc(NC(=O)/C(=C\c2ccc3c(c2)OCO3)NC(=O)c2ccco2)cc1	-47	6	5	-13	-23	-12
COC(=O)c1ccc(NC(=O)NCCCl)cc1	-15	-20	6	-17	-5	-29
O=C1CN(S(=O)(=O)c2cc(Br)ccc2Br)CCN1	-14	8	4	-7	13	6
O=C(c1cnc(N2CCN(c3ncccn3)CC2)c2ccccc12)N1CCN(c2ccccn2)CC1	34	22	-3	49	8	28
Cc1nc(NCCc2ccc(F)cc2)c(C#N)c(C)c1[N+](=O)[O-]	10	-7	12	4	-2	51*
O=C(NNc1ccc(F)cc1F)c1c(F)cccc1Cl	-11	16	-21	58*	9	20
CCCOc1ccc(C(=O)Nc2ccc(Cl)cn2)cc1	10	-171	-2	57*	-11	-85
Cc1cc(C)c2nc(SC(C)C(=O)NCC(=O)Nc3ccc(F)c(F)c3F)cc(C)c2c1 (configuration not stated)	8	28	8	28	3	25
C=CCn1c(=O)c2ccc(C(=O)NCc3ccccc3)cc2n(Cc2ccc(C)cc2)c1=O	-20	4	-19	-33	32	14
Cc1nc2ccccc2n1CC(O)COc1ccccc1Cl (configuration not stated)	10	-14	-2	54*	-2	-7
Cc1ccc(S(=O)(=O)c2nc(Nc3nccs3)sc2Cl)cc1	52*	15	-24	-30	12	15
Oc1ccc(Nc2nc(NCC3CCCO3)c3ccccc3n2)cc1 (configuration not stated)	-42	22	6	8	-26	6
O=S(=O)(Nc1ccccc1F)c1ccc(Cl)nc1	14	9	-1	17	11	6
CCOc1ccc(-c2cc(CCCC(=O)NCCCOC)no2)cc1	8	32	5	1	-5	4
Clc1ccc2c(N/N=C/c3cccnc3)ccnc2c1	-80	-82	5	-36	-168	18
C[C@]12C(=O)N(c3ccc(C(F)(F)F)cc3)C(=O)N1[C@H]1c3ccccc3OC[C@@H]1[C@H]2c1ccccc1	-2	8	-22	-46	60*	6
Cc1ccc(O)c(N=Cc2cc(Cc3ccccc3)cc([N+](=O)[O-])c2O)c1	52*	-19	41	4	17	-3
COc1ccccc1-c1cc(C(F)(F)F)nc(S(=O)(=O)CCCC(=O)NC(C)C)n1	-5	90*	-94*	39	88*	113*
COc1cc(C(=O)NCCCCCCNC(=O)c2cc(OC)c(OC)c(OC)c2)cc(OC)c1OC	1	8	3	-8	-95	-2
COc1cccc(NC(=O)Nc2nc(SC(C)(C)C)ns2)c1	41	-238	-8	77*	41	-106
NC(=S)N/N=C\c1c2ccccc2cc2ccccc12	-19	-13	2	-21	-96	8
SMILES	TROY NFkB inh	HIF-2a inh	KKLEB tox	TWEAK-Fn14 inh	CF NFkB block	Peg3 prom inh
COc1ccc(-c2cc3nnc(-c4ccccc4)nc3s2)cc1	63*	-51	-9	72*	-10	-57
Cc1cccc(NC2=C/C(=N/S(=O)(=O)c3cccs3)c3ccccc3C2=O)c1	32	7	-65*	97*	93*	45
O=C(NCCc1ccc(F)cc1)Nc1ccc([N+](=O)[O-])cc1	-1	-111	14	-9	-28	-56
Cc1csc(SCC(=O)c2c(N)n(CC(C)C)c(=O)n(C)c2=O)n1	21	-26	1	52*	-14	14
CC1CCCC(C)N1CC(O)COCC1COc2ccccc2O1 (configuration not stated)	3	4	-1	1	-2	11
CCOC(=O)COc1ccccc1/C=C\[N+](=O)[O-]	87*	92*	-29	104*	81*	110*
CCNc1nc(-c2sc(NC(=O)C(C)(C)C)nc2C)c(-n2cc(-c3ccccc3)nn2)s1	-1	-9	.	86*	.	.
Cc1nnc(SCc2ccc(F)cc2Cl)s1	-25	-245	1	-18	-9	-221
CCCCN(C=O)c1c(CC)nc2c(OCCOc3ccc(F)cc3)cccn12	0	-11	-2	63*	-24	11
Cc1ccc2nc(SCC3CCCCO3)[nH]c2c1 (configuration not stated)	33	-63	1	71*	14	-12
COc1ccc(C(=O)Nn2c(SCc3ccc([N+](=O)[O-])cc3)nc3ccccc3c2=O)cc1	76*	-52	-8	73*	-18	-119
c1ccc2nc(-c3ccc(N4CCOCC4)cc3)ccc2c1	53*	-9	-46	90*	-20	32
CC1=C(C(=O)Nc2ccccc2)C(c2ccc(C)o2)n2ncnc2N1 (configuration not stated)	.	10	0	83*	1	13
N#Cc1ccc(C#Cc2ccc3oc4ccccc4c(=O)c3c2)cc1	8	-20	-30	-22	4	-2
CCN(CC)C(=O)[C@H]1C[C@H](CC(=O)NCc2cccc(C(F)(F)F)c2)C(=O)N2CCc3c([nH]c4cc(-c5ccco5)ccc34)[C@]12C	0	-27	5	30	36	85*
